Reference: the supplement of paper PMC3342239
Where a name gives a salt, the structure may show the parent alone.

What follows are molecules tested on Saccharomyces cerevisiae (assay: fraction of cells in G1 phase (DNA content, flow cytometry); higher = more cells with unreplicated DNA (G1 delay)). Conditions: temperature: 30 C; YPD; JTY2953 pdr5 snq2 (sensitized); drug added to: cultures diluted from stationary phase; 6-7 h.
Method in brief: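 S. cerevisiae in YPD at 30°C was dosed with library drugs, using a final 20 µg/ml for sensitized JTY2953 diluted 1∶200 from overnight and fixed at 6–7 h, or dosing dividing JTY2953 (fixed at 6 h) and BY4741 (fixed at 4.33 h). Ethanol-fixed, SYTOX Green-stained cells were read by flow cytometry (10,000 events). The G1 fraction is taken as the Dean-Jett-Fox G1 peak area divided by the G1 and G2/M areas combined.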

Structure (SMILES) | fraction of cells in G1 phase
CC(C(=O)O)c1ccc2c(c1)Cc1cccnc1O2 (configuration not stated) [Pranoprofen] (78.3466 µM) | 0.479
CCCCC[C@H](O)/C=C/[C@H]1[C@H](O)CC(=O)[C@@H]1C/C=C\CCCC(=O)O [Dinoprostone] (56.7416 µM) | 0.487
COc1ccc2c(c1)c(CC(=O)O)c(C)n2C(=O)c1ccc(Cl)cc1 [Indomethacin] (55.8977 µM) | 0.519
C[C@@H](O)[C@@H]1NC(=O)[C@H](CCCCN)NC(=O)[C@@H](Cc2c[nH]c3ccccc23)NC(=O)[C@H](Cc2ccccc2)NC(=O)[C@@H](NC(=O)[C@H](N)Cc2ccccc2)CSSC[C@@H](C(=O)N[C@H](CO)[C@@H](C)O)NC1=O [Octreotide] (19.6221 µM) | 0.478
CC(C)NCC(O)COc1ccc(CCOCC2CC2)cc1 (configuration not stated) [Betaxolol HCl] (65.054 µM) | 0.525
CC(CCc1ccc(O)cc1)NCCc1ccc(O)c(O)c1 (configuration not stated) [Dobutamine HCl] (66.3594 µM) | 0.528
Nc1nc2c(ncn2COC(CO)CO)c(=O)[nH]1 [Ganciclovir] (78.3591 µM) | 0.451
O=C(O)C(=O)O.[NH-][C@@H]1CCCC[C@H]1[NH-].[Pt+2] [Oxaliplatin] (50.3396 µM) | 0.493
CCOC(=O)[C@H](CCc1ccccc1)N[C@@H](C)C(=O)N1CCC[C@H]1C(=O)O [Enalapril] (53.127 µM) | 0.511
CNC1(C)C2CCC(C2)C1(C)C (configuration not stated) [Mecamylamine HCl] (119.548 µM) | 0.486
CN(C)CCC=C1c2ccccc2CCc2ccccc21 [Amitriptyline HCl] (63.7146 µM) | 0.418
C1COC(NC(C2CC2)C2CC2)=N1 [Rilmenidine hemifumarate] (110.956 µM) | 0.483
CN1[C@@H](CC(=O)c2ccccc2)CCC[C@H]1C[C@H](O)c1ccccc1 [Lobeline] (59.2652 µM) | 0.525
N=C(N)N/N=C/c1c(Cl)cccc1Cl [Guanabenz acetate] (86.548 µM) | 0.488
Nc1nc(O)c2ncn(CCC(CO)CO)c2n1 [Penciclovir] (78.9694 µM) | 0.461
CCc1ccc(CCOc2ccc(CC3SC(=O)NC3=O)cc2)nc1 (configuration not stated) [Pioglitazone] (56.1093 µM) | 0.477
O=C(O)CCCc1ccccc1 [Sodium phenylbutyrate] (107.418 µM) | 0.491
CC1(C)S[C@@H]2[C@H](NC(=O)[C@H](N)c3ccccc3)C(=O)N2[C@H]1C(=O)O [Ampicillin trihydrate] (57.2391 µM) | 0.497
Cc1cn([C@H]2C[C@H](N=[N+]=[N-])[C@@H](CO)O2)c(=O)[nH]c1=O [3'-azido-3'-deoxythymidine] (74.8374 µM) | 0.488
O=C(NCCO[N+](=O)[O-])c1cccnc1 [Nicorandil] (94.7066 µM) | 0.516
COc1ccnc(C[S+]([O-])c2nc3cc(OC(F)F)ccc3[nH]2)c1OC (configuration not stated) [Pantoprazole] (52.168 µM) | 0.484
Nc1ccn([C@H]2CC[C@@H](CO)O2)c(=O)n1 [2',3' - dideoxycytidine] (94.687 µM) | 0.474
CCCSc1ccc2[nH]c(NC(=O)OC)nc2c1 [Albendazole] (75.3761 µM) | 0.475
CCCCN1CCCCC1C(=O)Nc1c(C)cccc1C (configuration not stated) [Bupivacaine HCl] (69.3393 µM) | 0.447
NC(=O)c1ncn([C@@H]2O[C@H](CO)[C@@H](O)[C@H]2O)n1 [Ribavirin] (81.8972 µM) | 0.481
CN1[C@@H]2CC[C@H]1C[C@@H](OC(=O)c1c[nH]c3ccccc13)C2 [Tropisetron HCl] (70.3331 µM) | 0.469
CCN(CC)CC(=O)Nc1c(C)cccc1C [Lidocaine] (73.8552 µM) | 0.499
